From PubChem BioAssay (NCI)
Compounds without any hit were thinned out: in the full panel of roughly 79,000, 15% have a hit. Unmarked numbers belong to inactive results. Active and inactive are the calls of the source. Rule as the data show it: active = growth inhibition above about 70%; inactive = the rest.

Tests used:
[1] = NCI Yeast Anticancer Drug Screen. Data for the rad50 strain (AID 155);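 also: 0% = growth of vehicle-only cultures of the same strain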; conditions: S. cerevisiae rad50 strain growth inhibition; at 50.0 µM; stronger effect = higher value
How it was run: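 Growth of the mutant yeast was measured after compound exposure and referenced to vehicle-treated cultures.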

[2] = NCI Yeast Anticancer Drug Screen. Data for the mec2-1 strain (AID 157); conditions: S. cerevisiae mec2-1 strain, at 50.0 µM, stronger effect = higher value
How it was run: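 mec2-1 yeast strain, carrying an alteration in DNA damage repair or cell cycle control, was exposed to compounds; growth inhibition was measured relative to vehicle-treated controls.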

[3] = NCI Yeast Anticancer Drug Screen. Data for the sgs1 mgt1 strain (AID 161);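 also: 0% = growth of cultures given vehicle only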; conditions: S. cerevisiae sgs1 mgt1 strain, at 50.0 µM, stronger effect = higher value
How it was run: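 This yeast growth screen uses a strain with defined DNA-repair lesions; compound-treated growth is compared with vehicle-treated growth.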

[4] = NCI Yeast Anticancer Drug Screen. Data for the cln2 rad14 strain (AID 165);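 also: 0% = growth equal to vehicle treated cultures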; conditions: S. cerevisiae cln2 rad14 strain, at 50.0 µM, stronger effect = higher value
How it was run: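 Yeast carrying cln2 and rad14 alterations (cell cycle control and DNA damage repair) were exposed to compounds. Growth inhibition was measured against vehicle-treated controls.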

[5] = NCI Yeast Anticancer Drug Screen. Data for the bub3 strain (AID 167); conditions: S. cerevisiae bub3 mutant strain, at 50.0 µM, stronger effect = higher value
How it was run: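 Whole-cell yeast assay. The mutant strain was incubated with compounds, and growth inhibition was determined by comparison with vehicle-treated cells.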

[6] = NCI Yeast Anticancer Drug Screen. Data for the mlh1 rad18 strain (AID 175); conditions: S. cerevisiae mlh1 rad18 strain growth inhibition; at 50.0 µM; stronger effect = higher value
How it was run: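 Growth inhibition of the yeast strain was measured after compound exposure and expressed relative to vehicle-treated controls. The strain carries defined defects in DNA damage repair.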

O=Cc1c[nH]c2ccccc12
growth inhibition [1]: -7.7% | growth inhibition [2]: 9.95% | growth inhibition [3]: 22.8% | growth inhibition [4]: -15.6% | growth inhibition [5]: 1.85% | growth inhibition [6]: 6.25%

CN1CCC(c2ccccc2)(c2ccccc2)OC1
growth inhibition [1]: 3.7% | growth inhibition [2]: 6.85% | growth inhibition [3]: 6.9% | growth inhibition [4]: -8.45% | growth inhibition [5]: 9.95% | growth inhibition [6]: 5.15%

CCCCC(=O)N1SC(NC(=O)OC)=Nc2ccccc21
growth inhibition [1]: 61% | growth inhibition [2]: 42.4% | growth inhibition [3]: 61.8% | growth inhibition [4]: 67.2% | growth inhibition [5]: 92.4% (active) | growth inhibition [6]: 76.2% (active)

O=C(N=c1ccc2nc(=O)[nH]n(O)c-2c1)C(F)(F)F
growth inhibition [1]: -12.1% | growth inhibition [2]: 5.5% | growth inhibition [3]: -13.4% | growth inhibition [4]: -10.3% | growth inhibition [5]: -46.6% | growth inhibition [6]: -32.7%

O=C1c2ccccc2C(O)N1CCc1c[nH]c2ccccc12 (stereo unspecified)
growth inhibition [1]: 12.4% | growth inhibition [2]: -24.1% | growth inhibition [3]: -12.1% | growth inhibition [4]: 8.2% | growth inhibition [5]: 1.3% | growth inhibition [6]: -10.9%

O=C1CCC(=O)c2cc(Br)ccc2N1
growth inhibition [1]: 25.8% | growth inhibition [2]: 11.8% | growth inhibition [3]: 2.85% | growth inhibition [4]: 13% | growth inhibition [5]: 46.2% | growth inhibition [6]: 23.1%

O=C(CC(=O)c1ccccc1)CC(=O)c1ccc(C(=O)CC(=O)CC(=O)c2ccccc2)cc1
growth inhibition [1]: 29.4% | growth inhibition [2]: 1.3% | growth inhibition [3]: 30.9% | growth inhibition [4]: 0.85% | growth inhibition [5]: -1.8% | growth inhibition [6]: 22.4%

NC(=O)CC[n+]1ccc(C(=O)O)cc1
growth inhibition [1]: -21.8% | growth inhibition [2]: -31.7% | growth inhibition [3]: -6.1% | growth inhibition [4]: 0.4% | growth inhibition [5]: -25.1% | growth inhibition [6]: -5.05%

Cc1ccc2c(c1)NC(C1Nc3cc(C)ccc3O1)O2 (stereo unspecified)
growth inhibition [1]: -0.3% | growth inhibition [2]: -6.8% | growth inhibition [3]: -1.25% | growth inhibition [4]: -46.5% | growth inhibition [5]: -16.9% | growth inhibition [6]: -12.2%

CC1=CC(=C(c2cc(C)c(O)c(C(=O)O)c2)c2cc(C)c(O)c(C(=O)O)c2)C=C(C(=O)O)C1=O
growth inhibition [1]: -2.3% | growth inhibition [2]: -28.1% | growth inhibition [3]: -8.5% | growth inhibition [4]: 2.3% | growth inhibition [5]: 8.8% | growth inhibition [6]: 7.3%

Clc1ccc(/C=C2/c3ccccc3-c3nc4ccccc4cc32)cc1
growth inhibition [1]: -1.1% | growth inhibition [2]: 24% | growth inhibition [3]: 23.8% | growth inhibition [4]: -24.9% | growth inhibition [5]: -9.4% | growth inhibition [6]: 6.85%

Cc1cn(C2CC(O)C(CO)O2)c(=O)nc1NCc1cccs1 (stereo unspecified)
growth inhibition [1]: 0.8% | growth inhibition [2]: 2% | growth inhibition [3]: -8.55% | growth inhibition [4]: -9.15% | growth inhibition [5]: -4.55% | growth inhibition [6]: 2.95%

Cc1sc2c(c1C)C(=O)c1cccn1-2
growth inhibition [1]: 4.95% | growth inhibition [2]: -27.8% | growth inhibition [3]: -21.6% | growth inhibition [4]: -2.8% | growth inhibition [5]: -13.9% | growth inhibition [6]: -1%

C=CCON(C)c1ccc([N+](=O)[O-])cc1[N+](=O)[O-]
growth inhibition [1]: 15.3% | growth inhibition [2]: -0.9% | growth inhibition [3]: 16.1% | growth inhibition [4]: -43.9% | growth inhibition [5]: -1.05% | growth inhibition [6]: 13.8%

c1ccc2c(c1)nc1n2CC2(CS1)CSc1nc3ccccc3n1C2
growth inhibition [1]: -8.65% | growth inhibition [2]: 2.1% | growth inhibition [3]: -7.15% | growth inhibition [4]: -25.8% | growth inhibition [5]: -13.4% | growth inhibition [6]: -3.1%

NC(Cc1ccccc1)C(=O)Nc1cccnc1 (stereo unspecified)
growth inhibition [1]: -17.4% | growth inhibition [2]: 15.2% | growth inhibition [3]: 7.75% | growth inhibition [4]: -44.6% | growth inhibition [5]: 15.8% | growth inhibition [6]: -5.75%

Cc1c(Cl)c(=O)oc2cc(OCC(O)COC(C)C)ccc12 (stereo unspecified)
growth inhibition [1]: -23.7% | growth inhibition [2]: -30.9% | growth inhibition [3]: -36.3% | growth inhibition [4]: -23.2% | growth inhibition [5]: -13.3% | growth inhibition [6]: -25.4%

CC1(C)CN(CCO)C(C)(C)CN1
growth inhibition [1]: 30.6% | growth inhibition [2]: 16.3% | growth inhibition [3]: 14.9% | growth inhibition [4]: 15.8% | growth inhibition [5]: -19.8% | growth inhibition [6]: 2.5%

COc1cc([C@@H]2c3cc4c(cc3[C@@H](Nc3ccc(NC(=O)c5cc(NC(=O)c6cc([N+](=O)[O-])cn6C)cn5C)cc3)[C@H]3COC(=O)[C@H]23)OCO4)cc(OC)c1O
growth inhibition [1]: 34% | growth inhibition [2]: 31.6% | growth inhibition [3]: 34% | growth inhibition [4]: 9.2% | growth inhibition [5]: 16.4% | growth inhibition [6]: 6.45%

CCn1cc(C(=O)CCP(=O)(OC)OC)c2ccccc21
growth inhibition [1]: 7.5% | growth inhibition [2]: -22.2% | growth inhibition [3]: 3.6% | growth inhibition [4]: -12.8% | growth inhibition [5]: 5.15% | growth inhibition [6]: -0.25%

Cn1cc(/C=C\C(=O)O)c2ccccc21
growth inhibition [1]: -10.7% | growth inhibition [2]: -0.6% | growth inhibition [3]: 6.7% | growth inhibition [4]: -35.2% | growth inhibition [5]: -26.9% | growth inhibition [6]: 6.4%

Cc1cc([O-])c([I+]c2ccccc2)c(=O)[nH]1
growth inhibition [1]: 93.3% (active) | growth inhibition [2]: 66.8% | growth inhibition [3]: 97.8% (active) | growth inhibition [4]: 95.6% (active) | growth inhibition [5]: 95.5% (active) | growth inhibition [6]: 90.2% (active)

COc1ncnc2ccccc12
growth inhibition [1]: -30.9% | growth inhibition [2]: -16.8% | growth inhibition [3]: -20.8% | growth inhibition [4]: -32.8% | growth inhibition [5]: -25.2% | growth inhibition [6]: -25.1%

O=C1NC(=O)C(c2ccccc2)(c2ccsc2)N1 (stereo unspecified)
growth inhibition [1]: 12.3% | growth inhibition [2]: -4.3% | growth inhibition [3]: 1.95% | growth inhibition [4]: 10.6% | growth inhibition [5]: 1% | growth inhibition [6]: 13.6%

CCOC(=O)c1nc2ccc(C(F)(F)F)cc2[nH]c1=O
growth inhibition [1]: -23.9% | growth inhibition [2]: -14.2% | growth inhibition [3]: -17.4% | growth inhibition [4]: -47.2% | growth inhibition [5]: -11.8% | growth inhibition [6]: -10%

COC(=O)C(=O)c1c(C(=O)OC)nc2nnc(N)n2c1-c1ccc(Cl)c(Cl)c1
growth inhibition [1]: 1.7% | growth inhibition [2]: -2.8% | growth inhibition [3]: -4.9% | growth inhibition [4]: -29.9% | growth inhibition [5]: 16.1% | growth inhibition [6]: -7.55%

O=C1OC(c2ccccc2)=N/C1=C\c1cccc2ccccc12
growth inhibition [1]: -45.9% | growth inhibition [2]: -36.6% | growth inhibition [3]: -13.6% | growth inhibition [4]: 0.35% | growth inhibition [5]: -16.4% | growth inhibition [6]: -31.1%

CC(=O)OCC12CCC(C)=CC1O[C@H]1[C@@H](OC(C)=O)[C@H](OC(C)=O)[C@]2(C)[C@@]12CO2 (stereo partly specified)
growth inhibition [1]: 24.6% | growth inhibition [2]: -17.4% | growth inhibition [3]: -19.6% | growth inhibition [4]: 42.4% | growth inhibition [5]: -14.6% | growth inhibition [6]: 30.9%

C/C=C1/CC(C)C(C)(O)C(=O)OCC2C(O)CN3CCC(OC1=O)C23 (stereo unspecified)
growth inhibition [1]: 12.4% | growth inhibition [2]: -2.3% | growth inhibition [3]: -15.5% | growth inhibition [4]: -10.3% | growth inhibition [5]: -3.85% | growth inhibition [6]: -43.6%

O=S(=O)(SC1=NCCN1)c1ccc2ccccc2c1
growth inhibition [1]: -2.75% | growth inhibition [2]: -5.15% | growth inhibition [3]: -15.1% | growth inhibition [4]: 6.65% | growth inhibition [5]: -3% | growth inhibition [6]: -41.5%

O=C(Nc1ccc(Cl)cc1)Nc1nnc2nc(C(C(=O)c3ccc(O)cc3O)c3nc4nnc(NC(=O)Nc5ccc(Cl)cc5)n4[nH]c3=O)c(=O)[nH]n12
growth inhibition [1]: 25.6% | growth inhibition [2]: 39.9% | growth inhibition [3]: 44.2% | growth inhibition [4]: 60.9% | growth inhibition [5]: 14.7% | growth inhibition [6]: 12.3%

O=C1CC2C(=O)N(Cc3ccccc3)C1C=C2S(=O)(=O)c1ccccc1 (stereo unspecified)
growth inhibition [1]: -15.7% | growth inhibition [2]: 21.6% | growth inhibition [3]: 36.8% | growth inhibition [4]: 4.25% | growth inhibition [5]: -1.3% | growth inhibition [6]: 4.9%

COc1cc(OC)c2c(=O)cc(-c3ccc(OC)c(OC)c3OC)oc2c1
growth inhibition [1]: -31.8% | growth inhibition [2]: -23.6% | growth inhibition [3]: -30.1% | growth inhibition [4]: -2.3% | growth inhibition [5]: -18.4% | growth inhibition [6]: -40.5%

Oc1ccc(Cl)cc1C=Nc1cnc2ccccc2c1
growth inhibition [1]: -14.6% | growth inhibition [2]: 24.9% | growth inhibition [3]: 1.95% | growth inhibition [4]: -10.9% | growth inhibition [5]: 9.1% | growth inhibition [6]: 17.4%

O=CNCO
growth inhibition [1]: 19.6% | growth inhibition [2]: 14.2% | growth inhibition [3]: 22.6% | growth inhibition [4]: 18.9% | growth inhibition [5]: 8.5% | growth inhibition [6]: 19.1%

CC(=O)N=C1N(/C=C2\C(=O)Oc3ccccc3C2=O)C(=O)/C(=C/c2ccc(OC(C)=O)cc2)N1C
growth inhibition [1]: -9.55% | growth inhibition [2]: -17% | growth inhibition [3]: -14.9% | growth inhibition [4]: 12.9% | growth inhibition [5]: 1.05% | growth inhibition [6]: 0.75%

Cc1ccc(C(=O)Nc2ccc(CP(=O)(O)O)cc2)cc1NC(=O)c1cccc(N)c1
growth inhibition [1]: -27.2% | growth inhibition [2]: -14.7% | growth inhibition [3]: -20.4% | growth inhibition [4]: 0.9% | growth inhibition [5]: -9% | growth inhibition [6]: 4.15%

COc1ccc(CNc2ccccc2C(=O)O)cc1OC
growth inhibition [1]: 11.2% | growth inhibition [2]: 2.8% | growth inhibition [3]: -1.95% | growth inhibition [4]: 31.4% | growth inhibition [5]: 32.8% | growth inhibition [6]: 8.65%

Cn1c(=O)c2c(=O)n3ccccc3nc2n(C)c1=O
growth inhibition [1]: 48% | growth inhibition [2]: 48% | growth inhibition [3]: 72.1% (active) | growth inhibition [4]: 68.4% | growth inhibition [5]: 62.9% | growth inhibition [6]: 69.4%

CNC1C(CO)OC(n2cnc3c(N)ncnc32)C1O (stereo unspecified)
growth inhibition [1]: 1.85% | growth inhibition [2]: -9.55% | growth inhibition [3]: 3.75% | growth inhibition [4]: -60.8% | growth inhibition [5]: 2.75% | growth inhibition [6]: -13.2%

Cn1c(=O)c(-c2ccccc2)c(O)c2ccccc21
growth inhibition [1]: 14.8% | growth inhibition [2]: 12.4% | growth inhibition [3]: -2.4% | growth inhibition [4]: 27.4% | growth inhibition [5]: -8.1% | growth inhibition [6]: -20.4%
